# About 1,100 (1.7%) of roughly 63,000 compounds were called active. Shown is part of a subset that was picked to be rich in actives. Measured potencies and affinities stand elsewhere. Values without a mark were called inactive. Cut-off read from the data, not from the text of the source: active = cytotoxicity above about 50%; inactive = the rest.
# Test: cytotoxicity in HPDE-C7 cells, cell-based, fluorescence, HTS (AID 430);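 note: cells exposed to compound for 48 hours before viability readout; 0% = vehicle and 100% = reference cytotoxic drug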
# Details: HPDE-C7 pancreatic duct cells viability, at 10 µM, hits give high values
row,Structure (SMILES),cytotoxicity
1,COc1ccc(S(=O)(=O)N(CC(N)=O)C2CCCCC2)cc1Cl,-13.6%
2,COC(=O)c1[nH]c2ccccc2c1NC(=O)CN1CCN(c2cccc(Cl)c2)CC1,0.5%
3,CCOc1ccccc1NC(=O)CN(c1cc(C)cc(C)c1)S(=O)(=O)c1c(C)noc1C,6.7%
4,COc1ccccc1NC(=O)C1=C(C)Nc2ncnn2C1c1cccs1 (centres undefined),3.3%
5,S=c1[nH]nc(Cc2c[nH]c3ccccc23)o1,-0.8%
6,COC(=O)/C=C/S(=O)(=O)c1ccc(NC(C)=O)cc1,102% (active)
7,c1csc(-c2nnsc2-c2nc3ccccc3[nH]2)c1,7.2%
8,O=C(Nc1ccc(Nc2ccccc2)cc1)c1ccc(Br)o1,76.8% (active)
9,O=C(CCn1c(=O)oc2ccccc21)N1CCCCCC1,10.9%
10,COc1cc(S(=O)(=O)n2nnc3ccccc32)c(OC)cc1Cl,60.8% (active)
11,CCN(CC)c1ccc(NC(=O)c2cccc(OC)c2)c(C)c1,39.6%
12,O=C1c2oc3ccc(F)cc3c(=O)c2C(c2ccccc2)N1CC1CCCO1 (centres undefined),-14.4%
13,COc1cccc(OCc2nc3ncc(Br)cc3[nH]2)c1,61.9% (active)
14,O=S(=O)(Nc1nc2ccccc2nc1NCCO)c1cccc(Cl)c1,12.5%
15,CCOC(=O)Nc1cc(=O)c2ccccc2o1,53.2% (active)
16,Cc1nn(C)cc1C1C2=C(CC(C)(C)CC2=O)OC2=C1C(=O)CC(C)(C)C2,-12.3%
17,CC(C)N1CC(C(=O)Nc2nc3ccccc3s2)CC1=O (centres undefined),-0.4%
18,CCc1nc(OCCN(C)C)c2oc3ccccc3c2n1,-12.4%
19,CCOc1nc(-c2ccccc2)ccc1-c1noc(-c2ccncc2)n1,5.2%
20,CCCC(=O)N1CCN(c2ccc(C(=O)c3ccc(OC)c(Br)c3)cc2F)CC1,58.1% (active)
21,O=C(Cn1cc2c(n1)CCCC2)NC1CCCCCC1,-9.2%
22,O=C(Nc1ccc(N2CCOCC2)c(Cl)c1)c1c(F)c(F)c(F)c(F)c1F,54.5% (active)

row,Structure (SMILES),cytotoxicity
1,N#Cc1cn(Cc2ccccc2)c2ccccc12,6.7%
2,O=C(Nc1cccc(-c2nnc(-c3ccccc3)o2)c1)c1ccco1,-6.9%
3,COC(=O)c1cc(COC(=O)c2cccnc2SC)oc1C,-9.4%
4,CC1CC(C)CN(c2oc(-c3ccccc3Cl)nc2C#N)C1 (centres undefined),2.5%
5,C=C(C)COc1ccc(-c2nc(N)ncc2Oc2ccc(OC)cc2)c(O)c1,-10.3%
6,CCOC(=O)c1sc(NC(=O)c2ccc(S(=O)(=O)N3CCOCC3)cc2)cc1C,-2.3%
7,CCCn1c(CN(Cc2ccccc2)Cc2ccccc2)nc2c1c(=O)n(C)c(=O)n2C,-14.9%
8,O=C(N1CCOCC1)N1CCN(Cc2ccccc2)CC1,4.1%
9,CCOc1cc2[nH]c(=S)n(CC3CCCN3CC)c(=O)c2cc1OCC (centres undefined),4.2%
10,O=C(O)CCc1ccc(-c2cccs2)n1NC(=O)c1ccc(Cl)cc1,0.6%
11,c1ccc(-c2nnc(-c3ccccn3)nn2)nc1,6.6%
12,CCn1c(SCC(=O)Nc2cccc(C)c2)nc2c(c1=O)SC(C)C2 (centres undefined),3.7%
13,CC(=O)Nc1ccc(C)cc1NC(C)=O,-3.9%
14,Clc1ccccc1-c1nnc2sc(-c3ccco3)nn12,-6.1%
15,CN(Cc1nnc(SCC(=O)NCCc2ccccc2)n1C)S(=O)(=O)c1ccccc1,-11.2%
16,CC1CCCCN1C(=O)CSc1nc2cc3c(cc2c(=O)n1Cc1ccc2c(c1)OCO2)OCO3 (centres undefined),0.1%
17,CCCCS(=O)(=O)C(=C1Nc2ccccc2N1)S(=O)(=O)CCCC,-0.6%
18,Cn1c(=O)c(-c2ccccc2)nn2c3ccccc3nc12,-4.7%
19,Cn1c(NCCCO)nc2c(c1=O)C1(CCCCC1)Cc1ccccc1-2,53.9% (active)
20,Cc1ccc(NC(=O)C2CCCN2S(=O)(=O)c2ccc(F)cc2)c(C)c1 (centres undefined),-6.1%
21,Cc1cc(NC(c2cccnc2)c2ccc3cccnc3c2O)no1 (centres undefined),9%
22,O=C(Cn1c(=O)n(-c2cccc(Cl)c2)c(=O)n1CC(=O)N1CCCCC1)N1CCCCC1,1%

row,Structure (SMILES),cytotoxicity
1,Cc1cccn2c(=O)c3cc(C(=O)NCCN4CCOCC4)c(=N)n(CCc4ccccc4)c3nc12,4.4%
2,Cc1nc2c3c(-c4ccccc4)c(-c4ccccc4)oc3ncn2n1,-9.4%
3,Cc1ccc(Nc2nc(N3CCOCC3)c3ccccc3n2)cc1,30.7%
4,O=C(NCc1ccco1)C1CCCCN1S(=O)(=O)c1ccc(F)cc1 (centres undefined),-4.3%
5,O=C(OCc1nnc(-c2ccccc2)o1)c1cc(=O)c2ccccc2o1,1.2%
6,O=C(CN1CCN(c2ccccc2)CC1)Nc1nnc(-c2ccccc2)s1,7.8%
7,Cc1[nH]nc(-c2ccc(O)cc2O)c1-c1ccc(Cl)cc1,60.1% (active)
8,CC(C)C(=O)Nc1cccc(NC(=O)c2cccnc2)c1,-3.2%
9,Cn1nc(-c2ccc(Cl)cc2)c2cc(C(=O)NCCCN3CCOCC3)sc21,8.3%
10,CCC(CC)C(=O)Nc1cc(=O)n(C)c(=O)n1C,-10.5%
11,CCOC(=O)c1ccc(Oc2nc(SC)nc(N(C)C)n2)cc1,-23.6%
12,O=C1c2ccccc2NC(c2ccc(F)cc2)N1Cc1ccco1 (centres undefined),1.1%
13,CCOC(=O)C1=C(c2ccccc2)Nc2ncnn2C1c1ccccn1 (centres undefined),-3.2%
14,CC(C)Oc1ccc(NC(=O)Oc2ccccc2)cc1,4.8%
15,CCSc1nnc(NC(=O)c2cnccn2)s1,-7%
16,COc1cc(C(=O)Nc2nc3ccccc3[nH]2)cc(OC)c1OC,-19.5%
17,COc1cccc(Oc2cn[nH]c2-c2ccc(OC)cc2O)c1,72.7% (active)
18,CCn1c(CNC(=O)C(C)(C)C)nc2ccccc21,-1.1%
19,Cc1cc(Nc2ccccc2)n(-c2nc3ccccc3[nH]2)n1,4%
20,COC(=O)c1ccc(C(=O)OC)c(NC(=O)c2cnc3n(c2=O)CCS3)c1,-7.2%
